Test results published in PubChem BioAssay (NCATS).
Records with an inconclusive call do not appear. For some of these results: Measured potencies and affinities stand elsewhere. Calls of active or inactive are those of the source.

Experiments:
[1] = Ebola virus entry assay, green fluorescence channel
[2] = Ebola virus entry assay, blue channel fluorescence
[3] = Ebola virus entry assay, green fluorescence channel; remark: listed apart in the source
[4] = Ebola virus entry assay, ratio channel readout
[5] = Ebola virus entry assay, blue channel fluorescence; remark: listed apart in the source
[6] = Ebola virus entry assay, ratio channel
[7] = Ebola virus entry assay, green channel fluorescence
[8] = Ebola virus entry assay, reporter ratio channel; AC50: Channel type: primary unless noted; outcome: Channel type: primary unless noted
[9] = Ebola virus entry reporter assay, green channel fluorescence
[10] = Ebola virus entry cell assay, ratio channel
[11] = Ebola virus entry assay, blue channel (ratio component)
[12] = Immunotoxin (HA22) sensitization/mitigation study. Vehicle arm (PBS) (AID 1159510); settings: cancer cells viability with PBS vehicle (HA22 study); series mostly up to 46.1 µM; note: potency is the fitted concentration of half-maximal effect
[13] = Immunotoxin (SS1P) sensitization/mitigation study. Vehicle arm (DMEM) (AID 1159513); settings: cell viability with vehicle (DMEM); series mostly up to 46.1 µM; note: potency is the fitted concentration of half-maximal effect
[14] = Ebola virus entry assay, blue channel fluorescence; remark: listed apart in the source
[15] = High-throughput drug toxicity screening in the BPDCN cell line Gen2.2 (AID 1224824); settings: Gen2.2 BPDCN cells; at 45.8 µM (top of the series);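 note: cells exposed to compounds for 48 h before reading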
Method in brief: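 CellTiter-Glo luminescence read after 48 h compound exposure at 37 C defines viability; percent activity set with DMSO as 100% and bortezomib (9.2 uM final) as 0%. 500 exponentially growing cells per well, RPMI plus 10% FBS.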

[16] = High-throughput drug toxicity screening in the BPDCN cell line Cal-1 (AID 1224825); settings: Cal-1 BPDCN cell viability, qHTS; at 45.8 µM (top of the series)
Method in brief: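 Cal-1 cells, 500 per well in phenol-red-free RPMI with 10% FBS, exposed to compounds for 48 hours at 37C, 5% CO2. Viability read by CellTiter-Glo luminescence; percent activity normalized to DMSO (100%) and 9.2 uM bortezomib final (0%).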

[17] = qHTS assay for measurement of the activity of small molecule inhibitors on Zika virus induced Caspase-3 activity in human astrocytoma cells (AID 1224859; active = well fitted inhibition curve with a large enough effect;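 note: plate controls were ZIKV-infected untreated cells for no effect and uninfected cells for full effect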); settings: SNB-19 ZIKV-induced caspase-3/7, luminescence, 6 h; series mostly up to 45.7 µM
Method in brief: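 Readout is luminescence from Caspase-Glo 3/7 added after a 6 h ZIKV infection (2 FFU/cell) of compound-pretreated (1 h) SNB-19 cells; data expressed as % inhibition versus uninfected and infected wells.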

[18] = qHTS Screen of the MIPE 4.0 Collection Against Ewings Sarcoma (RDES) (AID 1259252; active = well fitted inhibition curve with a large enough effect;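 note: 100% = DMSO-treated cells and 0% = medium-only wells without cells; nearly all actives have a fitted effect of over 35% in size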); settings: RD-ES Ewing sarcoma viability, CellTiter-Glo, 48 h; series mostly up to 45.8 µM
Method in brief: (§1)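 Viability screen: 48 h incubation at 37C, 95% humidity, 5% CO2 with serially titrated compound, followed by CellTiter-Glo readout.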

[19] = qHTS Screen of the MIPE 4.0 Collection Against Ewings Sarcoma (TC32) (AID 1259256; active = well fitted inhibition curve with a large enough effect;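 note: 100% = DMSO-treated cells and 0% = medium-only wells without cells; nearly all actives have a fitted effect of over 45% in size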); settings: TC32 Ewing sarcoma viability, CellTiter-Glo, 48 h; series mostly up to 45.8 µM
Method in brief: as §1
Throughout, for efficacy: 0% is about no effect.

C#C[C@]1(O)CC[C@H]2[C@@H]3CCC4=Cc5oncc5C[C@]4(C)[C@H]3CC[C@@]21C
active: AC50 [5] 7.94 µM | AC50 [6] 6.31 µM | AC50 [8] 6.31 µM | AC50 [10] 25.1 µM
inactive: efficacy [1] 22.7% | outcome [2] | outcome [3] | outcome [4] | outcome [7] | outcome [9]

NNc1nncc2ccccc12
inactive: efficacy [1] -27.3% | outcome [2] | outcome [3] | outcome [4] | outcome [5] | outcome [6] | outcome [7] | outcome [8] | outcome [11] | outcome [9] | outcome [10]

C#Cc1cccc(Nc2ncnc3cc(OCCOC)c(OCCOC)cc23)c1
active: AC50 [10] 8.91 µM | Potency [12] 16.6 µM | Potency [13] 4.69 µM
inactive: efficacy [1] -13.7% | outcome [2] | outcome [3] | outcome [4] | outcome [5] | outcome [6] | outcome [7] | outcome [8] | outcome [11] | outcome [9]

CN(C)CCOC(C)(c1ccccc1)c1ccccn1 (stereo not drawn)
inactive: efficacy [1] 20.1% | outcome [2] | outcome [3] | outcome [4] | outcome [7] | outcome [10]
active: AC50 [5] 15.8 µM | AC50 [6] 14.1 µM | AC50 [8] 14.1 µM

C[C@](N)(Cc1ccc(O)c(O)c1)C(=O)O
active: AC50 [5] 15.8 µM | AC50 [6] 22.4 µM | AC50 [8] 22.4 µM
inactive: efficacy [1] 20.7% | outcome [2] | outcome [3] | outcome [4] | outcome [7] | outcome [14] | outcome [10]

Cc1cn([C@H]2C[C@H](N=[N+]=[N-])[C@@H](CO)O2)c(=O)[nH]c1=O
inactive: efficacy [1] 17% | outcome [2] | outcome [3] | outcome [4] | outcome [5] | outcome [6] | outcome [7] | outcome [8] | outcome [11] | outcome [10]

COc1cc2nc(N3CCN(C(=O)C4CCCO4)CC3)nc(N)c2cc1OC (stereo not drawn)
active: AC50 [5] 35.5 µM | AC50 [8] 28.2 µM
inactive: efficacy [1] 13% | outcome [2] | outcome [3] | outcome [4] | outcome [6] | outcome [7] | outcome [14] | outcome [9] | outcome [10]

CN1CCC[C@@H]1Cc1c[nH]c2ccc(CCS(=O)(=O)c3ccccc3)cc12
inactive: efficacy [1] 20.7% | outcome [2] | outcome [3] | outcome [4] | outcome [7] | outcome [10]
active: AC50 [5] 25.1 µM | AC50 [6] 25.1 µM | AC50 [8] 25.1 µM

NC1[C@H]2CN(c3nc4c(cc3F)c(=O)c(C(=O)O)cn4-c3ccc(F)cc3F)C[C@@H]12 (stereo partly drawn)
inactive: efficacy [1] -13.1% | outcome [2] | outcome [3] | outcome [4] | outcome [5] | outcome [6] | outcome [7] | outcome [14] | outcome [8] | outcome [9] | outcome [10]

COc1c(C)c2c(c(O)c1C/C=C(\C)CCC(=O)OCCN1CCOCC1)C(=O)OC2
inactive: efficacy [1] -9.5% | outcome [2] | outcome [3] | outcome [4] | outcome [5] | outcome [6] | outcome [7] | outcome [8] | outcome [11]
active: AC50 [10] 3.98 µM

CCOC(=O)C1=C(C)NC(C)=C(C(=O)OC)C1c1cccc(Cl)c1Cl (stereo not drawn)
inactive: efficacy [1] 20.7% | outcome [2] | outcome [3] | outcome [4] | outcome [5] | outcome [6] | outcome [7] | outcome [8] | outcome [11] | outcome [10]

CCCC(C)(COC(N)=O)COC(=O)NC(C)C (stereo not drawn)
110%: viability (% of control) [16]
386%: cell viability, % of control (lower = more cytotoxic) [15]
inactive: efficacy [1] 22.1% | outcome [2] | outcome [3] | outcome [4] | outcome [5] | outcome [6] | outcome [7] | outcome [14] | outcome [8] | outcome [11] | outcome [10] | outcome [17] | Potency [18] | Potency [19]

CC(=O)CCCCn1c(=O)c2c(ncn2C)n(C)c1=O
inactive: efficacy [1] -14.2% | outcome [2] | outcome [3] | outcome [4] | outcome [5] | outcome [6] | outcome [7] | outcome [14] | outcome [8] | outcome [11] | outcome [10]

Nc1ccc(O)c(C(=O)O)c1
active: AC50 [5] 28.2 µM | AC50 [8] 31.6 µM
inactive: efficacy [1] 18.3% | outcome [2] | outcome [3] | outcome [4] | outcome [6] | outcome [7] | outcome [14] | outcome [9] | outcome [10]

Cc1nccn1CC1CCc2c(c3ccccc3n2C)C1=O (stereo not drawn)
inactive: efficacy [1] -22.2% | outcome [2] | outcome [3] | outcome [4] | outcome [7] | outcome [14] | outcome [9] | outcome [10]
active: AC50 [5] 22.4 µM | AC50 [6] 22.4 µM | AC50 [8] 22.4 µM

CN(C/C=C/C#CC(C)(C)C)Cc1cccc2ccccc12
inactive: efficacy [1] -24.6% | outcome [2] | outcome [3] | outcome [4] | outcome [6] | outcome [7] | outcome [14] | outcome [9] | outcome [10]
active: AC50 [5] 28.2 µM | AC50 [8] 35.5 µM

Nc1nc(N)c2nc(-c3ccccc3)c(N)nc2n1
inactive: efficacy [1] 17.5% | outcome [2] | outcome [3] | outcome [4] | outcome [5] | outcome [6] | outcome [7] | outcome [8] | outcome [9] | outcome [10]

Cc1ccc(C)c(OCCCC(C)(C)C(=O)O)c1
inactive: efficacy [1] -13.5% | outcome [2] | outcome [3] | outcome [4] | outcome [5] | outcome [6] | outcome [7] | outcome [14] | outcome [8] | outcome [9] | outcome [10]

Nc1cccc2c1CN(C1CCC(=O)NC1=O)C2=O (stereo not drawn)
inactive: efficacy [1] 15.2% | outcome [2] | outcome [3] | outcome [4] | outcome [5] | outcome [6] | outcome [7] | outcome [8] | outcome [11] | outcome [9] | outcome [10] | Potency [12] | Potency [13]
